Results from the supplement of paper PMC6555819.

Assays:
Experiment in all cases: PBM binding z-score (relative to random genomic background probes); higher = stronger binding; sequences stand for … in GC…GCGATTGACAGCGTAGAATGAAGG
[1] = tested on: FXR:RXRa (NR concentration 270 nM, RXRa partner concentration 90 nM)
Summary of the method: (§1)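 Binding z-scores take random background probes as their reference. They come from custom Agilent 4×180K protein-binding microarrays incubated 1 h with ligand-free nuclear receptor dimers, with antibodies against each partner (one per run) detecting binding. Scanned fluorescence was regression-normalized.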

[2] = tested on: LXRa:RXRa (NR concentration 270 nM, RXRa partner concentration 90 nM)
Summary of the method: as §1

[3] = tested on: LXRa homodimer (NR concentration 270 nM)
Summary of the method: as §1

[4] = tested on: LXRb:RXRa (NR concentration 270 nM, RXRa partner concentration 90 nM)
Summary of the method: as §1

[5] = tested on: LXRb homodimer (NR concentration 270 nM)
Summary of the method: as §1

[6] = tested on: PPARa:RXRa (NR concentration 270 nM, RXRa partner concentration 90 nM)
Summary of the method: as §1

[7] = tested on: PPARg:RXRa (NR concentration 180 nM, RXRa partner concentration 90 nM)
Summary of the method: as §1

[8] = tested on: PPARg:RXRa 270nM:90nM, anti-RXR (NR concentration 270 nM, RXRa partner concentration 90 nM)
Summary of the method: as §1

[9] = tested on: PPARg:RXRa 30nM:10nM, anti-RXR (NR concentration 30 nM, RXRa partner concentration 10 nM)
Summary of the method: as §1

[10] = tested on: PPARg:RXRa 90nM:30nM, anti-RXR (NR concentration 90 nM, RXRa partner concentration 30 nM)
Summary of the method: as §1

[11] = tested on: PPARg:RXRa DBDmut IVT, anti-RXR (DBD mutation: RXRa K156A/R161A, NR concentration 270 nM, RXRa partner concentration 90 nM)
Summary of the method: as §1

[12] = tested on: PPARg:RXRa IVT, anti-PPARg (NR concentration 270 nM, RXRa partner concentration 90 nM)
Summary of the method: as §1

[13] = tested on: PPARg DBDmut:RXRa IVT, anti-PPARg (DBD mutation: PPARg1 K132A/R137A, NR concentration 270 nM, RXRa partner concentration 90 nM)
Summary of the method: as §1

[14] = tested on: PPARg DBDmut IVT, anti-PPARg (DBD mutation: PPARg1 K132A/R137A, NR concentration 270 nM)
Summary of the method: as §1

[15] = tested on: PPARg homodimer (NR concentration 180 nM)
Summary of the method: as §1

[16] = tested on: PXR:RXRa (NR concentration 270 nM, RXRa partner concentration 90 nM)
Summary of the method: as §1

[17] = tested on: PXR homodimer (NR concentration 270 nM)
Summary of the method: as §1

[18] = tested on: RARa:RXR (NR concentration 270 nM, RXRa partner concentration 90 nM)
Summary of the method: as §1

[19] = tested on: RARa homodimer (NR concentration 270 nM)
Summary of the method: as §1

[20] = tested on: RARb:RXRa (NR concentration 270 nM, RXRa partner concentration 90 nM)
Summary of the method: as §1

Sequence	PBM binding z-score [1]	PBM binding z-score [2]	PBM binding z-score [3]	PBM binding z-score [4]	PBM binding z-score [5]	PBM binding z-score [6]	PBM binding z-score [7]	PBM binding z-score [8]	PBM binding z-score [9]	PBM binding z-score [10]	PBM binding z-score [11]	PBM binding z-score [12]	PBM binding z-score [13]	PBM binding z-score [14]	PBM binding z-score [15]	PBM binding z-score [16]	PBM binding z-score [17]	PBM binding z-score [18]	PBM binding z-score [19]	PBM binding z-score [20]
GGTACAGGGTCAGCTAGAGGCCAGAGTATGGAAA	4.99	2.87	-0.106	2.67	-0.0836	4.62	4.12	3.78	0.502	2.27	0.482	2.29	0.521	-0.216	2.93	3.37	0.15	4.88	0.0993	4.22
CCGAGTAGGTTATGGGGCATTCAAGCAACGGTGA	0.071	0.506	-0.128	0.732	0.278	2.1	3.82	4.64	2.45	4.67	3.32	3.2	-0.98	0.0415	1.36	-0.0285	-0.292	0.26	-0.114	1.08
CCGACTGGGGCATAAGGTTAACATAAGCCAGCCC	0.54	1.08	-0.335	0.945	-1.21	2.22	2.6	3.42	1.27	2.84	3.23	3.36	-0.239	-1.26	0.548	0.636	-0.242	1.51	-0.431	1.88
CCTGCTAGGTCATGGTAAGCTAATCTACAGTATG	3.82	2.46	0.0967	1.86	-0.0761	3.64	2.48	2.64	0.993	1.66	4.44	3.92	0.752	0.561	1.24	1.15	-0.26	2.32	-0.305	3.87
TCTAGTTGGTCAAAGTTCACACACTCGAAATGCG	3.96	4.54	4.63	3.66	1.36	5.5	9.83	9.2	8.79	9.75	2.57	4.89	1.12	1.12	3.54	5.09	4.01	5.1	2.77	3.83
CCTTACGGATCAAGGTTATAGCACGGGTGGTACG	0.336	0.57	0.38	0.5	0.21	0.917	0.684	0.188	-0.114	0.0556	-0.655	0.0573	-0.059	0.154	0.562	0.548	0.798	0.636	1.03	0.891
ATATGTAGGTTATCTGGTCATTCAGTTTGCGCAT	1.2	1.28	1.15	1.21	0.901	3.58	5.56	4.79	2.32	4.3	7.43	7.03	4.79	3.41	2.41	1.26	1.14	0.738	1.75	1.42
TGAAGGAGGTTAAAGATCAGGGAACGTGGCGTCG	2.43	2.05	0.112	1.62	0.187	3.67	4.96	5.81	4.55	6.03	1	2.36	0.183	-0.165	1.34	1.63	0.472	2.7	0.897	1.74
TCTCGGAGCACACGAAAGGTCAGAGCTCGACATC	1.92	3.07	1.44	2.84	-0.493	3.39	0.926	1.94	1.5	1.49	0.786	0.883	-0.964	-0.475	2.57	3.52	-0.0353	4.12	0.999	3.45
AGTCTAAGTTCATCTAGGTAACGTAAGATATGCT	4.07	4.07	1.92	2.09	0.539	3.17	1.72	2.24	0.691	1.31	0.694	2.11	1.22	1.39	1.48	4.78	8.13	2.24	0.123	3.55
TCTAATTGGTCACGGAGGTCACACACGACGGGTA	3.62	4	2.74	3.75	1.6	4.35	4.51	5.01	4.41	5.06	2.78	4.04	1.67	1.69	3.37	4.81	1.7	4.76	2.23	4.2
AGAACGAGGGCAATGCGTTGATAGCACGGGTGGC	0.0853	0.264	-0.517	-0.19	-0.678	1.3	1.36	0.671	-0.109	0.215	2.94	2.57	1.12	0.0782	-0.251	0.219	0.111	0.271	-0.114	2.21
CCGACTGGGGCAAAAGTTACCATACTCAGTACGA	-0.402	-0.339	-0.126	-0.0156	-0.764	2.49	5.28	6.09	4.45	6.52	4.08	3.59	-0.127	-0.288	0.506	-0.414	-0.137	-0.0334	-0.135	0.202
TAATATAGGTAAACAGGTGAAAGTCCGTAAGTTA	0.323	0.622	0.406	0.745	0.296	3.34	5.42	4.89	2.54	4.16	6.47	6.56	2.22	1.8	2.01	0.69	0.586	1.12	1.5	0.768
AGAACGAGGGCAATGAGTTGATAGCCCGGGTGGC	0.0897	0.0637	-0.355	-0.437	-0.943	1.34	1.01	0.868	-0.3	0.416	3.22	2.62	0.0916	-0.0623	0.48	1.43	5.33	0.0801	-0.603	2.13
CAAGACAGGTGAAAGGTAACTCAGTCTGGTACGC	1.04	1.14	-0.209	0.929	0.289	3.73	5.4	5.94	4.14	6.08	1.61	2.88	0.223	0.183	0.995	1.09	0.0379	1.92	0.108	1.57
TGTAGTTGGTCACGGAGGTCACACACGACGGGTA	3.41	3.44	2.52	3.09	0.847	3.87	3.72	3.52	1.51	2.93	0.726	3.95	0.96	0.805	2.4	4.14	0.948	4.35	0.915	3.87
CGAACGAGGGCGTGAGTTGATAGCAAATGCCGAT	-0.128	-0.241	-0.781	-0.468	-0.878	0.0145	0.401	0.0824	-0.205	-0.084	0.665	0.126	-0.548	-1.21	-0.313	-0.163	-0.37	-0.268	-0.533	0.442
AGTCAAAGTTCGGGACGAGGTAACGTAAAGCACG	0.65	0.402	-0.198	0.242	-0.3	1.08	1.85	2.33	0.491	1.33	-0.421	0.748	0.226	-0.0246	0.441	0.716	0.0422	0.869	-0.0634	1.86
GCTTGTAGATCAAGGTTAAGAAAGACTAAGCTAA	0.0354	0.884	-0.55	0.55	-0.627	1.56	1.01	2.05	0.29	1.56	0.698	1.3	-0.233	0.273	0.452	0.314	-0.212	0.726	-0.0899	0.759
TGTCAAAGTTCAAAGGGAACGTAAGTATCCACAC	7.11	6.18	3.96	4.16	1.68	5.06	8.1	7.17	5.31	7.11	-0.458	3.95	2.37	1.56	4.11	4.92	4.8	4.2	1.6	4.93
CTCGAAAGGTCGGGCTCAGGTGAGTATACCAAAC	3.1	2.11	-0.238	1.9	0.116	3.25	0.671	1.88	-0.168	0.853	0.601	1.13	0.0395	-0.176	1.13	1.64	-0.297	2.71	0.232	3.36
TCAGACTGGTGAAGGTAACTCAGGTACGCAGTCG	-0.62	0.98	-0.387	0.192	-1.07	0.467	0.185	1.29	2.82	1.98	1.41	0.112	-0.324	-0.759	-0.234	0.0294	-0.386	0.305	-0.373	-0.0149
ATACCAGGGTGATCGTGAGGTCGTTGATACTAAC	1.34	1.44	0.904	1.5	0.0794	1.82	0.781	0.722	0.104	0.486	0.0988	1.34	0.464	0.118	1.12	3.24	1.47	2.44	0.625	1.23
CCTTACGGGTCGCGAGGTTATAGCACGACGAGCG	2.87	1.99	-0.147	1.82	-0.455	3.61	1.91	2.15	0.056	0.872	0.357	1.14	-0.25	-0.857	1.41	2.63	-0.189	3.62	-0.132	2.23
CGTCCAAGGTCAGAGAGGTCAGAGAATGCCGAGT	6.45	5.34	3.4	4.53	0.508	5.1	3.75	4.28	1.33	3	2.84	3.53	0.0352	-0.116	4.06	6.31	11.8	5.66	1.75	5.18
